Reference: PubChem BioAssay AID1159580 (chemical genetic matrix, 2015)
Hit rate of the full screen: of about 5,500 compounds, about 2,000 (36%) were called active. About 18% were inconclusive and are not listed. Cut-off read from the data, not from the text of the source: active = normalized growth mostly below about 0.91 (no sharp cut-off); inconclusive = no clear call, values can overlap the other calls; inactive = mostly above about 0.92. Some of the results follow.

Experiment: chemical genetic growth profiling, strain panel (AID 1159580);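 note: tested at 20 µM; growth read once vehicle control cultures reached saturation at 30 °C; 1 = growth at the plate median or of vehicle wells; lower values mean less growth of the strain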
Settings: S. cerevisiae deletion strains, growth OD
[1] = locus YAR019C, strain CDC15, hits give low values
[2] = locus YBL105C, strain PKC1, hits give low values
[3] = locus YBR135W, strain CKS1, hits give low values
[4] = locus YBR136W, strain MEC1, hits give low values
[5] = locus YBR160W, strain CDC28, hits give low values
[6] = locus YDL017W, strain CDC7, hits give low values
[7] = locus YDL028C, strain MPS1, hits give low values
[8] = locus YDL101C, strain DUN1, hits give low values
[9] = locus YDL108W, strain KIN28, hits give low values
[10] = locus YDL132W, strain cdc53, hits give low values
[11] = locus YDL214C, strain PRR2, hits give low values
[12] = locus YDR052C, strain DBF4, hits give low values
[13] = locus YDR054C, strain cdc34, hits give low values
[14] = locus YDR226W, strain ADK1, hits give low values
[15] = locus YDR477W, strain SNF1, hits give low values
[16] = locus YER123W, strain YCK3, hits give low values
[17] = locus YER133W, strain GLC7, hits give low values
[18] = locus YFL009W, strain cdc4, hits give low values
[19] = locus YFL029C, strain CAK1, hits give low values
[20] = locus YFR003C, strain YPI1, hits give low values
[21] = locus YFR019W, strain FAB1, hits give low values
[22] = locus YFR028C, strain CDC14, hits give low values
[23] = locus YGR040W, strain KSS1, hits give low values
[24] = locus YGR052W, strain FMP48, hits give low values
[25] = locus YGR092W, strain DBF2, hits give low values
[26] = locus YHR030C, strain SLT2, hits give low values
[27] = locus YHR079C, strain IRE1, hits give low values
[28] = locus YHR082C, strain KSP1, hits give low values
[29] = locus YHR205W, strain SCH9, hits give low values
[30] = locus YIL147C, strain SLN1, hits give low values
[31] = locus YJL095W, strain BCK1, hits give low values
[32] = locus YJL128C, strain PBS2, hits give low values
[33] = locus YJL157C, strain FAR1, hits give low values
[34] = locus YJR016C, strain ILV3, hits give low values
[35] = locus YJR066W, strain TOR1 (second series), hits give low values
[36] = locus YJR066W, strain TOR1, hits give low values
[37] = locus YKL048C, strain ELM1, hits give low values
[38] = locus YKL067W, strain YNK1, hits give low values
[39] = locus YKL101W, strain HSL1, hits give low values
[40] = locus YKL193C, strain SDS22, hits give low values
[41] = locus YKL203C, strain TOR2, hits give low values
[42] = locus YLR113W, strain HOG1, hits give low values
[43] = locus YLR133W, strain CKI1, hits give low values
[44] = locus YLR403W, strain SFP1, hits give low values
[45] = locus YML070W, strain DAK1, hits give low values
[46] = locus YMR001C, strain CDC5, hits give low values
[47] = locus YMR205C, strain PFK2 (second series), hits give low values
[48] = locus YMR277W, strain FCP1, hits give low values
[49] = locus YNL006W, strain LST8, hits give low values
[50] = locus YNL020C, strain ARK1, hits give low values
[51] = locus YNL161W, strain CBK1, hits give low values
[52] = locus YNL183C, strain NPR1, hits give low values
[53] = locus YNL207W, strain RIO2, hits give low values
[54] = locus YNL222W, strain SSU72, hits give low values
[55] = locus YNL307C, strain MCK1 (second series), hits give low values
[56] = locus YOL078W, strain AVO1, hits give low values
[57] = locus YOL136C, strain PFK27, hits give low values
[58] = locus YOR061W, strain CKA2, hits give low values
[59] = locus YOR119C, strain RIO1, hits give low values
[60] = locus YOR231W, strain MKK1, hits give low values
[61] = locus YOR329C, strain SCD5, hits give low values
[62] = locus YPL031C, strain PHO85, hits give low values
[63] = locus YPL153C, strain RAD53, hits give low values
[64] = locus YPL204W, strain HRR25, hits give low values
[65] = locus YPL209C, strain IPL1, hits give low values
[66] = locus YPL256C, strain CLN2, hits give low values
[67] = locus YPR025C, strain CCL1, hits give low values
[68] = locus YPR106W, strain ISR1, hits give low values
[69] = locus YPR111W, strain DBF20, hits give low values
[70] = strain NNK1, hits give low values
[71] = strain TSCII, hits give low values

Measured: normalized growth

C[C@@H](Nc1ncnc2sc3c(c12)CCCC3)c1ccccc1
active: [42] 0.766 | [66] 0.787
inactive: [1] 0.955 | [2] 0.955 | [3] 0.953 | [4] 0.958 | [5] 0.942 | [6] 0.961 | [7] 0.954 | [8] 0.945 | [9] 0.95 | [10] 0.951 | [11] 0.904 | [12] 0.963 | [13] 0.94 | [14] 0.963 | [15] 0.932 | [16] 0.895 | [17] 0.928 | [18] 0.951 | [19] 0.949 | [20] 0.958 | [21] 0.941 | [22] 0.951 | [23] 0.913 | [24] 0.954 | [25] 0.901 | [26] 0.924 | [27] 0.914 | [28] 0.944 | [29] 0.877 | [30] 0.954 | [31] 0.931 | [32] 0.889 | [33] 0.916 | [34] 0.963 | [35] 0.901 | [36] 0.969 | [37] 0.907 | [38] 0.917 | [39] 0.891 | [40] 0.953 | [41] 0.967 | [43] 0.919 | [44] 0.89 | [45] 0.893 | [46] 0.951 | [47] 0.919 | [48] 0.951 | [49] 0.956 | [50] 0.915 | [51] 0.954 | [52] 0.918 | [53] 0.944 | [54] 0.949 | [55] 0.912 | [56] 0.955 | [57] 0.893 | [58] 0.916 | [59] 0.979 | [60] 0.844 | [61] 0.959 | [62] 0.942 | [63] 0.918 | [64] 0.932 | [65] 0.947 | [67] 0.949 | [68] 0.93 | [69] 0.922 | [70] 0.929 | [71] 0.951

CC1CCC(C(C)C)C(N(Cc2ccccc2)C(=O)c2ccccc2)C1 (stereo unspecified)
inactive: [1] 0.996 | [2] 0.987 | [3] 0.986 | [4] 0.98 | [5] 0.986 | [6] 0.987 | [7] 0.994 | [8] 0.974 | [9] 0.986 | [10] 0.984 | [11] 0.961 | [12] 0.985 | [13] 0.991 | [14] 0.98 | [15] 0.98 | [16] 0.97 | [17] 0.978 | [18] 0.985 | [19] 0.994 | [20] 0.985 | [21] 0.954 | [22] 0.981 | [23] 0.963 | [24] 0.969 | [25] 0.946 | [26] 1.01 | [27] 1 | [28] 1.01 | [29] 0.911 | [30] 0.987 | [31] 0.923 | [32] 0.923 | [33] 0.979 | [34] 0.992 | [35] 0.959 | [36] 1.01 | [37] 0.958 | [38] 0.967 | [39] 0.932 | [40] 0.994 | [41] 1.01 | [42] 0.922 | [43] 0.945 | [44] 0.913 | [45] 0.961 | [46] 0.992 | [47] 0.976 | [48] 0.987 | [49] 0.988 | [50] 0.956 | [51] 0.984 | [52] 0.975 | [53] 0.979 | [54] 0.99 | [55] 0.898 | [56] 0.981 | [57] 0.925 | [58] 0.971 | [59] 1.05 | [60] 0.977 | [61] 0.991 | [62] 0.981 | [63] 0.983 | [64] 0.952 | [65] 0.986 | [66] 1.04 | [67] 0.988 | [68] 0.976 | [69] 0.948 | [70] 0.965 | [71] 0.985

CC(C)N(CCC(=O)c1ccc2ccccc2c1)Cc1ccccc1
active: locus YAL013W, strain DEP1, hits give low values 0.086 | locus YAL040C, strain CLN3, hits give low values 0.0757 | locus YCL061C, strain MRC1 (second series), hits give low values 0.0525 | locus YDR150W, strain NUM1, hits give low values 0.058 | locus YDR363W, strain ESC2, hits give low values 0.141 | locus YER002W, strain NOP16, hits give low values 0.0619 | locus YGR078C, strain PAC10, hits give low values 0.107 | locus YJR075W, strain HOC1, hits give low values 0.0706 | locus YMR307W, strain GAS1, hits give low values 0.0933 | locus YNL128W, strain TEP1, hits give low values 0.0691 | locus YNL153C, strain GIM3, hits give low values 0.0944 | locus YNL175C, strain NOP13, hits give low values 0.111 | locus YNL197C, strain WHI3, hits give low values 0.534 | locus YNL224C, strain SQS1, hits give low values 0.0703 | locus YOR083W, strain WHI5 (second series), hits give low values 0.124

CNCC[C@H](Oc1cccc2ccccc12)c1cccs1
inactive: [26] 0.991 | [27] 0.993 | [31] 1 | [36] 0.924 | [42] 1.02 | [52] 0.938 | [60] 0.988 | [66] 0.987

CNC(=O)Sc1c(-c2ccc(Cl)cc2)nn(C(=O)NC)c1SC
active: [11] 0.319 | [15] 0.428 | [16] 0.199 | [17] 0.485 | [21] 0.264 | [23] 0.413 | [24] 0.315 | [25] 0.266 | [26] 0.335 | [27] 0.324 | [28] 0.353 | [29] 0.446 | [31] 0.256 | [33] 0.315 | [35] 0.286 | [36] 0.302 | [37] 0.545 | [38] 0.335 | [39] 0.378 | [41] 0.491 | [42] 0.284 | [43] 0.397 | [44] 0.482 | [45] 0.297 | [47] 0.461 | [50] 0.342 | [52] 0.274 | [55] 0.233 | [57] 0.316 | [58] 0.355 | [59] 0.467 | [60] 0.315 | [62] 0.422 | [63] 0.337 | [64] 0.399 | [66] 0.368
inactive: [1] 0.979 | [2] 0.961 | [3] 0.949 | [4] 0.952 | [5] 0.961 | [6] 0.949 | [7] 0.941 | [8] 0.958 | [9] 0.94 | [10] 0.978 | [12] 0.939 | [13] 0.985 | [14] 0.952 | [18] 0.962 | [19] 0.974 | [20] 0.946 | [22] 0.985 | [30] 0.934 | [32] 0.911 | [34] 0.969 | [40] 0.97 | [46] 0.971 | [48] 0.979 | [49] 0.971 | [51] 0.954 | [53] 0.964 | [54] 0.969 | [56] 0.981 | [61] 0.977 | [65] 0.97 | [67] 0.973 | [68] 0.994 | [69] 0.982 | [70] 0.996 | [71] 0.977
